Hsp70 act – Hsp70 transcriptional activators, primary screen, cell-based, HeLa, Hsp70 promoter luciferase, luminescence, 10 µM; AID 1203, 2008; 0.04% of 200,000 active; activation, % at 10 µM; HeLa Hsp70 promoter luciferase reporter; scaled: vehicle 0, proteasome-inhibitor control 100%;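 active means activation above the mean across all tested compounds plus 3 SD, cutoff set per campaign, cut at about 5.5% in these data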
p97 inhibitor – inhibitors of human p97 ATPase, primary screen, biochemical | 0.42% of 220,000 active | Transitional endoplasmic reticulum ATPase (Homo sapiens), P55072 | inhibition, % at 8 µM | recombinant p97 ATPase, Kinase-Glo ATP luminescence, 3 h | AID 1481, 2009; in the data active means inhibition above about 15%
Target sequence (P55072 whole entry, looked up): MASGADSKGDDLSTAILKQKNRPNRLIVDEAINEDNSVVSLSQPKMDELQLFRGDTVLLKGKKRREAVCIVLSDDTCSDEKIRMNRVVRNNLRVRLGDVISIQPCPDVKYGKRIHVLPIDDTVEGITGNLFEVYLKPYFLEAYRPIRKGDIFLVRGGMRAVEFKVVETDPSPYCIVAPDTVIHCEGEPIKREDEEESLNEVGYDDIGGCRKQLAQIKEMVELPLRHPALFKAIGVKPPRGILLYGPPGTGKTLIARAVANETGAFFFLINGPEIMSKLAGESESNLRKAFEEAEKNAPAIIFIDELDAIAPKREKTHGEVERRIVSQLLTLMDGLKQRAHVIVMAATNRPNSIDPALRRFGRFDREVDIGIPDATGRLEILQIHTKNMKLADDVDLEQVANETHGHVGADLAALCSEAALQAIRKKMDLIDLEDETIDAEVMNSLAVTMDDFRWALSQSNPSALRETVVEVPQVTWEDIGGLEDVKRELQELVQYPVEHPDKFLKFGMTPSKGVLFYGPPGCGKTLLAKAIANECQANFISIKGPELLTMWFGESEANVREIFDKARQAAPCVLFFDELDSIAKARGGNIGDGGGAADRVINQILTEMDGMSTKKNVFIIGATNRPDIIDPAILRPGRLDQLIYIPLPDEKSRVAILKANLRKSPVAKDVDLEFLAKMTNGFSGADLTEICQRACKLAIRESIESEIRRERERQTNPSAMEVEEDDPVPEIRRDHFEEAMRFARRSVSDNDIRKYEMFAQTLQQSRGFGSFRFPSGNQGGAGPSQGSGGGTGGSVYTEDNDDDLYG
HSV replic up – enhancers of HSV replication in host cells, fold increase, host cell viability; 0.005% of 220,000 active; maximum fold increase; AID 1956, 2009; HSV replication augmentation in cells; in the data active means maximum fold increase above about 1.5; tested in PC3 cells
DTT redox prof – compounds producing H2O2 with reducing agent – biochemical, NIH compound library profiling, artefact control for MLSCN library redox annotation, primary screen; DTT-dependent redox cycling H2O2, phenol red/HRP absorbance; 100% = 100 µM peroxide control, 0% = buffer; activation, % at 10 µM; 0.03% of 200,000 active;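 active means activation of at least 50% relative to the plate's high and low controls in the primary single-dose screen; inactive means activation below 50%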;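 further: compound incubated with DTT at 0.8 mM final as the reducing agent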
Wee1 degr inh – Wee1 degradation inhibitors, primary screen, cell-based, HeLa, Wee1K328M-luciferase, luminescence; Wee1-like protein kinase (Homo sapiens), P30291; HeLa Luc-Wee1K328M stability; 100% = proteasome inhibitor MG132 effect; reporter increase, % at 5 µM; 1.2% of 220,000 active; AID 1321, 2008;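 active means activation above the mean of all tested compounds plus 3 SD, set per screening run, cut at about 8.8% in these data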;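 further: cells exposed to compound for 20 h before luminescence read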
Numbers stand for hits; 0 = inactive; ? = inconclusive; - = not tested or not shown. An excerpt weighted towards active compounds, which were near 1.6% of everything screened.

SMILES	Hsp70 act	p97 inhibitor	HSV replic up	DTT redox prof	Wee1 degr inh
COCCn1c(C)cc(C(=O)COc2ccc(C)nc2[N+](=O)[O-])c1C	0	15	0	0	0
Cc1[nH]n(-c2ccccc2)c(=O)c1C(c1ccc(O)c([N+](=O)[O-])c1)c1c(C)[nH]n(-c2ccccc2)c1=O	0	15	0	0	0
CC1=NN2C(=N)/C(=C\c3ccc(SCc4ccccc4)o3)C(=O)N=C2S1	0	0	0	0	0
O=S(=O)(NC1CCCCCC1)c1cccc2cccnc12	0	0	0	0	0
CC1(C)Cc2nc3oc4c(=O)n(CC(=O)Nc5cccc(Cl)c5)cnc4c3cc2CO1	-	0	0	-	0
Cc1ccccc1OCCn1cc(C(=S)N2CCCC2)c2ccccc21	0	0	-	0	0
Cc1cccc(NC(=O)c2ccc(NCC3CCCO3)c([N+](=O)[O-])c2)c1 (configuration not stated)	0	0	0	0	0
NS(=O)(=O)c1cccc(NC(=O)COC(=O)c2cc(-c3ccc(Cl)cc3)nc3ccccc23)c1	0	0	0	0	9.0
O=Cc1cn(-c2ccccc2)nc1-c1ccc2c(c1)OCCO2	0	0	0	0	9.2
CCc1[nH]nc2c1C(c1cccnc1)C(C#N)=C(N)O2 (configuration not stated)	0	0	0	0	0
CCCCn1nnc(NC(=S)NC(=O)c2ccc(-c3cccc(Cl)c3Cl)o2)n1	0	0	0	0	0
Cc1ccc(-n2c(=O)c3c4c(sc3n(Cc3cc(=O)n5ccccc5n3)c2=O)CCC4)cc1C	0	0	0	0	0
CC(=O)OC[C@H]1O[C@H](CCO/N=C(\C)CCN2CCCc3nc(C)c(C)cc32)C=C[C@@H]1OC(C)=O	0	0	0	0	9.6
C=CCc1cc(/C=C/c2nc(O)c([N+](=O)[O-])c(=O)[nH]2)cc(OC)c1O	0	0	0	0	9.0
CCOC(=O)C1CCN(c2nc(N)c3c(N)nc(SCC(=O)O)cc3c2C#N)CC1	-	55	0	-	0
Fc1ccc(NC(=S)Nc2cccnc2)c(F)c1F	0	0	0	0	9.5
O=C1NCCN1C(=O)c1ccccc1F	0	0	0	0	0
CCOC(=O)C1(C)/C(=N/Nc2ccccc2)C(=O)C(=O)N1c1ccccc1 (configuration not stated)	0	0	0	0	0
CCc1ccccc1NC(=O)N[C@H](C(=O)O)C(C)C	0	0	0	0	0
Cc1nnc2n(CCc3ccccc3)c(=O)c3c4c(sc3n12)CCCC4	0	0	-	0	9.3
COc1ccc(O)c(/C=N/NC(=O)c2ccc(CSc3nc(C)cc(C)n3)cc2)c1	0	0	0	0	0
CSc1sc(-c2ccnc(=S)[nH]2)c(-c2ccccc2)c1C#N	-	0	0	-	9.8
CC(C)c1ccc(C(=O)NCc2ccc(Cl)cc2)cc1	0	0	0	0	0
CC(=O)C1=C(c2cccc([N+](=O)[O-])c2)N(C(C)=O)n2c(C)nnc2S1	0	0	0	0	10.0
CC(C)C(NS(=O)(=O)c1ccc2c(c1)oc(=O)n2C)C(=O)N1CCN(C2CCCCC2)CC1 (configuration not stated)	0	0	0	0	0
SMILES	Hsp70 act	p97 inhibitor	HSV replic up	DTT redox prof	Wee1 degr inh
COc1ccc(-c2cc(C(F)(F)F)n3nc(C(=O)Nc4c(C)n(C)n(-c5ccccc5)c4=O)cc3n2)cc1	0	17	0	0	0
CC(C)(C)NC(=O)C(Cc1ccccc1)NS(=O)(=O)c1ccc2c(c1)CCC(=O)N2 (configuration not stated)	0	0	0	0	0
Cc1[nH]n2c(=O)cc(C(C)(C)C)nc2c1-c1ccccc1	0	0	0	0	9.1
Cc1ccc2nc(/C(C#N)=C\c3ccc(N4CCOCC4)o3)[nH]c2c1	0	0	?	0	9.4
CCCCOc1ccccc1N	0	0	0	0	0
O=[N+]([O-])c1cccnc1Oc1ccc(F)cc1F	-	0	0	-	0
CN(C)S(=O)(=O)c1cccc(NC(=O)COC(=O)c2cccc(S(=O)(=O)N3CCc4ccccc4C3)c2)c1	0	0	0	0	11
CCOC(=O)CSc1n[nH]c(NC(=O)CC)n1	0	0	0	0	10
CC(=O)N(Cc1ccc(F)cc1)C1=C(NCc2ccccc2)C(=O)c2ccccc2C1=O	0	0	-	0	0
O=C(Oc1nsnc1N1CCCCC1)N1CCOCC1	0	0	0	0	8.9
Cc1ccc(/C(C#N)=C\c2ccc(N3CCOCC3)o2)cc1	0	0	0	0	0
O=C(CNC(=O)c1cccs1)NCC(=O)OCc1c(F)cccc1Cl	0	0	0	0	9.0
CC(=O)c1ccc(Nc2cc(C)nc3c(C)cc(C)cc23)cc1	0	0	0	0	11

Screening results as filed in PubChem.
